Assay outcomes as filed in PubChem.
Mcl1-Noxa inh: disrupts binding of human Mcl-1 to Noxa peptide | Q07820 | TR-FRET Mcl-1/Noxa peptide binding, 2 h | inhibition, % at 21.7 µM | hit rate 1.5% among 220,000 | AID 1022;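 active means compounds that cut the protein-peptide binding signal by more than 50% relative to plate controls in a single-dose test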;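 further: His-tagged Mcl-1 with rhodamine Noxa BH3 peptide and terbium anti-His antibody; 0% = Mcl-1 plus Noxa peptide wells and 100% = peptide-only wells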
Target sequence (Q07820 whole entry, looked up): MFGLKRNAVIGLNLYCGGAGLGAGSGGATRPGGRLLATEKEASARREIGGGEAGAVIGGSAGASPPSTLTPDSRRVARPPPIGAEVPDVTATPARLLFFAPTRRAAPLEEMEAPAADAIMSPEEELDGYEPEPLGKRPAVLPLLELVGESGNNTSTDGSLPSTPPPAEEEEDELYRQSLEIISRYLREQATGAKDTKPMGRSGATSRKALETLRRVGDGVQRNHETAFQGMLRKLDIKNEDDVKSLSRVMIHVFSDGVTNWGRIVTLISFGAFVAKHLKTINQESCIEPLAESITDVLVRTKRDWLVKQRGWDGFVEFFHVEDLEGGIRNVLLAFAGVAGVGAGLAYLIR
Mcl1 Bid PPI: disrupts binding of human Mcl-1 to Bid peptide; TR-FRET Mcl-1/Bid-Dy647 peptide binding, 1536-well; inhibition, % at 21.7 µM; hit rate 0.97% among 220,000;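 active means compounds that cut the binding signal by more than half at the single screening dose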;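 further: His-tagged Mcl-1 with europium anti-His antibody binding Bid BH3 peptide; 0% = Mcl-1 plus peptide wells and 100% = peptide-only wells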
MCL1-BIM inh: inhibitors of human MCL1 binding to BIM-BH3 peptide; Q07820; GST-MCL1 / FITC-Bim-BH3 fluorescence polarization; inhibition, % at 10.9 µM; hit rate 0.68% among 320,000;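 active means inhibition above the mean inhibition of all tested compounds plus 3 SD, set per campaign, cut at about 40% in these data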;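 further: 0% = DMSO wells and 100% = unlabeled Bim-BH3 peptide control; higher means more loss of mP so more displacement of Bim peptide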
Bim-Mcl-1: human Bim-Mcl-1 interaction inhibition; Q07820; Bead-based flow cytometry, Bim peptide-Mcl-1 binding; inhibition, % at 10 µM; hit rate 0.1% among 190,000; AID 1009; in the data active means inhibition above about 40%;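 further: 0% = no compound tracer wells and 100% = peptide blocker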
* marks the source's active call; other numbers are inactive results; nt = not tested or not shown. An excerpt weighted towards active compounds, which were near 2% of everything screened.

SMILES | Mcl1-Noxa inh | Mcl1 Bid PPI | MCL1-BIM inh | Bim-Mcl-1
c1cncc(-c2nc(NCc3ccco3)c3ccccc3n2)c1 | 50.6* | 53.2* | 1.0 | -2.0
O=C(N/N=C/c1cc2c(c([N+](=O)[O-])c1)OCO2)c1ccncc1 | nt | nt | 7.9 | nt
CC(=O)N=C1SC2CS(=O)(=O)CC2N1c1ccc(-c2nc3ccc(C)cc3s2)cc1 (stereo unspecified) | -51.1 | -49.9 | -102.5 | -1.0
CCOC(=O)C1CCN(CC(=O)N2C(C)CCCC2C)CC1 (stereo unspecified) | 29.9 | 64.8* | -4.0 | -1.0
CS(=O)(=O)N1CCN(c2ccccc2NC(=O)c2ccc(-c3ccc(Cl)cc3Cl)o2)CC1 | 7.4 | -22.9 | -2.5 | 0.0
Cc1ccc(SC2=C(Sc3ccc(C)cc3)C(=O)c3ccccc3C2=O)cc1 | 68.6* | 1.1 | 31.3 | nt
Cc1csc(NC(=O)c2cc(C)nc3ccccc23)n1 | 24.3 | -1.8 | -3.9 | 0.0
COc1ccc(NC(=O)c2cc(-c3cc(OC)c(OC)c(OC)c3)nc3ccccc23)cc1OC | nt | nt | 3.9 | nt
COc1ccc(C2C=C(c3ccc(Cl)cc3)Nc3nc(NC(C)=O)nn32)cc1 (stereo unspecified) | 17.2 | -116.7 | 158.3* | 0.0
CC(OC(=O)C1CCN(c2ccc(C(F)(F)F)cn2)CC1)C(=O)c1ccccc1 (stereo unspecified) | nt | nt | -22.4 | nt
Cc1ccc(S(=O)(=O)NC2(C(F)(F)F)C(=O)Nc3c2c(=O)n(C)c(=O)n3C)cc1 (stereo unspecified) | -60.1 | -82.6 | 2.8 | 0.0
N#C/C(=C/c1ccc(F)cc1)c1nnc(NC(=O)c2ccccc2)s1 | 67.9* | 3.0 | 5.2 | nt
COC(=O)[C@@]1(Cc2ccc(F)cc2)[C@H]2c3cc(C(=O)N4CCCC4)n(CCc4ccc(O)c(O)c4)c3C[C@H]2CN1C(=O)c1ccccc1 | 65.4* | -6.8 | 11.9 | 17.0
O=C(Cc1ccccc1F)NCC1(N2CCOCC2)CCCCC1 | 59.8* | -10.6 | 3.7 | nt
COc1ccccc1N1CCN(C2CCCN(C(=O)CC(F)(F)F)C2)CC1 (stereo unspecified) | nt | nt | -5.2 | nt
Cc1cccc2c(N=O)c(O)[nH]c12 | 55.0* | -50.2 | 2.3 | nt
C=CCNC(=S)NNC(=O)c1ccccc1 | 3.3 | -41.4 | 9.3 | 0.0
CC1(C)CC(=O)C(C=Nc2cccc(/N=C/C3=C(O)CC(C)(C)CC3=O)n2)=C(O)C1 | 84.7* | -19.0 | nt | -2.0
COc1ccc(CCNC(=O)CC(c2ccccc2)c2cccc(C)c2O)cc1OC (stereo unspecified) | 12.7 | -21.8 | -0.2 | -1.0
CC1=Nc2cc(C(=O)O)ccc2Sc2ccc(Br)cc21 | 57.5* | 44.3 | 23.3 | -2.0
O=C(O)CCCN1C(=O)/C(=C/c2cn(-c3ccccc3)nc2-c2cccs2)SC1=S | 86.7* | 77.7* | nt | -1.0
O=C(CCl)Nc1nc(-c2ccco2)c(-c2ccco2)s1 | 53.5* | -10.9 | 12.1 | 5.0
COc1ccccc1NC(=O)C(=O)N/N=C/c1ccc([N+](=O)[O-])s1 | 92.5* | 92.7* | nt | 4.0
N=c1c(C(=O)NCc2ccco2)cc2c(=O)n3ccccc3nc2n1CCc1ccccc1 | 67.7* | 10.9 | 20.0 | 13.0
Cc1cc(/C=N/n2c(COc3ccccc3C)nc3ccccc3c2=O)c(O)c([N+](=O)[O-])c1 | 80.5* | -1.8 | 8.1 | -1.0
SMILES | Mcl1-Noxa inh | Mcl1 Bid PPI | MCL1-BIM inh | Bim-Mcl-1
CCn1c(-c2ccccc2)csc1=Nc1ccc(O)cc1 | 63.5* | -34.5 | 8.7 | 1.0
O=C(COC(=O)c1cc[n+]([O-])cc1)Nc1ccccc1Cl | -6.4 | 87.5* | -10.2 | 0.0
O=C(Nc1ccc(C(F)(F)F)cc1)c1ccccc1-n1cnnn1 | nt | nt | -16.2 | nt
CCOc1ccc(C2C(C#N)=C(N)SC(N)=C2C#N)cc1OC | 16.6 | -68.3 | -100.8 | 0.0
COc1ccc(NS(=O)(=O)c2ccc(NC(=S)NC(=O)/C=C/c3ccccc3)cc2)nn1 | 58.1* | -32.6 | 1.6 | -10.0
CC(=O)N=Cc1c(C)c(C#N)c(=O)n(C)c1O | 27.6 | -48.7 | 15.2 | -1.0
Cc1ccn2c(Nc3ccc4c(c3)OCO4)c(-c3ccc(O)cc3)nc2c1 | 51.2* | -97.8 | 9.3 | nt
O=S(=O)(NCc1ccc(Cl)cc1)c1cccc2cccnc12 | -0.5 | -20.2 | -2.1 | nt
O=C(NCCCO)c1ccc2nc(-c3ccco3)c(-c3ccco3)nc2c1 | 91.3* | -19.5 | nt | 18.0
O=C(NCCO)Nc1ccc2nc(-c3ccco3)c(-c3ccco3)nc2c1 | 105.8* | 18.4 | 144.6* | 15.0
COc1ccc(OC)c(-n2c(N)c(C(=O)NCC3CCCO3)c3nc4ccccc4nc32)c1 (stereo unspecified) | 14.8 | 92.9* | nt | 0.0
O=C(Nc1ccccc1)Nc1ccc2ncoc2c1 | 15.3 | -27.4 | -0.3 | 91.0*
CC(NC(=O)CCC(=O)c1ccccc1)c1ccc(F)cc1 (stereo unspecified) | nt | nt | -3.0 | nt
CCOC(=O)C1CCN(CC(=O)N2CCc3ccccc32)CC1 | nt | nt | 5.2 | nt
Cc1[nH]c2c(C)cccc2c1CC(=O)O | 6.9 | -40.1 | -7.2 | -1.0
COc1ccccc1NC(=S)N1CCC(C(=O)c2ccc(F)cc2)CC1 | -10.5 | -40.2 | 6.8 | 0.0
CCCCc1noc(-c2c(-c3ccccc3Cl)noc2C)n1 | 4.6 | -20.6 | -0.8 | 0.0
Cc1cc(N2CCOCC2)n2cc(-c3ccccc3)nc2n1 | 16.4 | -13.2 | -0.5 | 2.0
CC(=O)Nc1ccc(NC(=O)CSc2nnc(C3CC3)n2C)cc1 | 13.8 | 3.3 | 2.3 | 4.0
O=C(CCCOc1ccccc1)N1CCN(c2ccccc2)CC1 | -13.2 | 59.3* | -4.3 | 2.0
COc1ccc(S(=O)(=O)Nc2c(C)nc3nc[nH]n3c2=O)cc1 | 7.4 | 66.1* | 0.3 | -4.0
CC(=O)N1CCN(c2ccc(Nc3ncnc4c3oc3ccccc34)cc2)CC1 | 68.3* | 19.6 | -0.9 | 2.0
CC(=O)NC1C(=O)N=C(SCc2ccccc2)NC1=O (stereo unspecified) | 26.3 | -24.4 | 3.5 | 8.0
CC(=O)c1ccc(NC(=O)CSc2nnc(-c3ccco3)c(-c3ccco3)n2)cc1 | 79.1* | -77.0 | 32.6 | 9.0
CCN(CC)c1ccc(NC(=O)CCCOc2cccc(C)c2)cc1 | 77.0* | -49.2 | nt | 1.0
SMILES | Mcl1-Noxa inh | Mcl1 Bid PPI | MCL1-BIM inh | Bim-Mcl-1
c1ccc(-c2nnc(OCCN3CCOCC3)c3ccccc23)cc1 | 2.2 | -12.7 | 2.9 | 79.0*
COC(=O)c1sc(-c2ccc(C(C)(C)C)cc2)cc1NC(=O)c1ccccc1C(=O)O | 51.4* | 8.4 | 7.8 | nt
CCCCCC1CC(CC#CCN2CCOCC2)C(=O)O1 (stereo unspecified) | -1.4 | 51.1* | 14.6 | 0.0
COc1ccc(CCN(C)C(=O)c2cnc(C)cn2)cc1OC | nt | nt | -2.6 | nt
COc1cc(C2C(C#N)=C(N)Oc3cc(C)oc(=O)c32)cc2c1OCO2 (stereo unspecified) | 51.1* | -5.7 | 2.1 | 0.0
COc1cc(/C=c2\sc3nc(-c4ccncc4)nn3c2=O)ccc1OC(C)=O | 70.4* | 49.9 | nt | -4.0
COc1ccc(-c2csc(NC(=S)NC(=O)/C=C/c3ccco3)n2)cc1OC | 52.1* | 69.7* | -24.0 | -6.0
